Here are results for 14 compounds from ChEMBL document CHEMBL4513146, “CO-ADD screening of Karazin Kharkiv National University (Ukraine) compounds”.

In general, Inhibition refers to the drop in the measured response relative to a control, in per cent.

SMILES strings stand for the structures. Results with a measured potency or affinity are listed apart.

This assay deals with Klebsiella pneumoniae. To be noted: Concentration 32 ug.mL-1;; ASSAY_TEST Inhibition of Bacterial Growth; detection method Absorption (OD600); MEDIA CAMHB; plate type 384well; NBS; CORNING #3640; time 18 hr.
In the case of `CC1CCc2c(sc3ncn4c(=O)n(CC(=O)Nc5ccc6c(c5)CCC6)nc4c23)C1` (centres undefined), the Inhibition worked out at 13.08%.

As to `COc1ccc(NC(=O)Cn2nc3c(Oc4ccccc4)nccn3c2=O)cc1`, the Inhibition worked out at 8.21%.

With `COc1cccc(-n2ccn3c(SCc4cccc(C(F)(F)F)c4)nnc3c2=O)c1`, the Inhibition is recorded as -17.2%.

On to `COc1ccc(-c2cc3c4nnc(SCC(=O)Nc5ccc(C)cc5Cl)n4ccn3n2)cc1`, for which the Inhibition is reported as 11.06%.

Regarding `Cc1ccc(C)c(CSc2nnc3c(=O)n(-c4ccc(F)c(F)c4)ccn23)c1`, the Inhibition is given as -0.25%.

`CCCc1nnc2c(=O)n(CC(=O)Nc3ccc(C(C)=O)cc3)c3ccccc3n12`: the Inhibition was 3.81%.

On to `Cc1ccc(CN(c2cc(C)cc(C)c2)S(=O)(=O)c2cccn3c(C)nnc23)cc1`, for which the Inhibition was determined as 1.08%.

As for `COc1ccc(NC(=O)Cn2nc3ccc(SC4CCCCC4)nn3c2=O)cc1OC`, the Inhibition is given as 8.74%.

As for `COc1ccccc1N1CCN(C(=O)CSc2nc3ccccc3n3c(C(C)C)nnc23)CC1`, the Inhibition is reported as 6.45%.

On to `CCc1cccc(NC(=O)Cn2nc3c(SCc4ccc(Cl)cc4)nccn3c2=O)c1`, for which the Inhibition came to 7.77%.

Take `COc1ccc(OC)c(NC(=O)Cn2nc3c4cc(-c5ccc(C)c(C)c5)nn4ccn3c2=O)c1`: the Inhibition worked out at 5.66%.

Regarding `Cc1ccc(CN(c2ccccc2)S(=O)(=O)c2ccc3nncn3c2)cc1`, the Inhibition was -1.94%.

Take `O=C(Cn1nc2c(Oc3ccccc3)nccn2c1=O)Nc1ccc(F)cc1F`: the Inhibition was determined as 0.94%.

Turning to `CCCCOc1ccc(-c2cc3c4nnc(SCC(=O)Nc5ccc(Cl)cc5)n4ccn3n2)cc1`, the Inhibition is listed as 11.84%.
